Data reported in the supplement of paper PMC6411743.
± gives the standard deviation of the averaged measurements. Of roughly 5,400 targets only a part is listed; those with the largest changes were picked by preference.

Compound: Nc1nc2c(ncn2[C@@H]2O[C@H](COP(=O)(O)OP(=O)(O)OP(=O)(O)O)[C@@H](O)[C@H]2O)c(=O)[nH]1 [guanosine triphosphate]
Experiment: NP40-soluble protein abundance relative to vehicle (solubility fold change) (ratio); higher = more soluble protein in presence of GTP
Experimental: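 Solubility proteome profiling in Jurkat crude lysate. Lysate was treated with Mg-GTP (0.1-10 mM) for 10 min at room temperature and 3 min at 37 °C, then solubilised with 0.8% NP40 and benzonase, followed by ultracentrifugation. Proteins were quantified by TMT10 LC-MS/MS; the value is the NP40-soluble abundance relative to the NP40-processed vehicle, from 3 independent experiments.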

Chain of UniProt P02792 (P02792 whole entry, one chain of several): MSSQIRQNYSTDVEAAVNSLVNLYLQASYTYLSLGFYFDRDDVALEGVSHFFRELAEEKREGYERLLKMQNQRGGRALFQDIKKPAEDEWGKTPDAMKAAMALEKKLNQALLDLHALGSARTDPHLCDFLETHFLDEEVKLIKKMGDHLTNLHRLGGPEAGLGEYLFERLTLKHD
Chain of UniProt Q96ME7 (Q96ME7 whole entry, one chain of several): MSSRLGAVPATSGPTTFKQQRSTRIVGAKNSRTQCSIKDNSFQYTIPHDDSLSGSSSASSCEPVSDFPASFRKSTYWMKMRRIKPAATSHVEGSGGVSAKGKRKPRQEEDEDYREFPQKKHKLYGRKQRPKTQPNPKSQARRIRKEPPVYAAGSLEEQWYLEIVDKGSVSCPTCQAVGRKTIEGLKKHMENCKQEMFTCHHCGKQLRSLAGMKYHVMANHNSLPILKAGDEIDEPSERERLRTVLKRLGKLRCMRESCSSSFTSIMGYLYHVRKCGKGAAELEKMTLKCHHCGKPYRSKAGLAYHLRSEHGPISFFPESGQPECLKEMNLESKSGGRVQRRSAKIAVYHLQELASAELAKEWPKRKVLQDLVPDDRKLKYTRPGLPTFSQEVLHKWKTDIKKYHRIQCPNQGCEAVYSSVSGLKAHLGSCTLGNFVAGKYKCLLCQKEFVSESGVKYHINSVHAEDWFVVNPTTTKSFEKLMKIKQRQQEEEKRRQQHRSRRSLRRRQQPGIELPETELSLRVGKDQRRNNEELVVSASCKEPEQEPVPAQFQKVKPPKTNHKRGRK
Chain of UniProt P22102 (P22102 whole entry, one chain of several): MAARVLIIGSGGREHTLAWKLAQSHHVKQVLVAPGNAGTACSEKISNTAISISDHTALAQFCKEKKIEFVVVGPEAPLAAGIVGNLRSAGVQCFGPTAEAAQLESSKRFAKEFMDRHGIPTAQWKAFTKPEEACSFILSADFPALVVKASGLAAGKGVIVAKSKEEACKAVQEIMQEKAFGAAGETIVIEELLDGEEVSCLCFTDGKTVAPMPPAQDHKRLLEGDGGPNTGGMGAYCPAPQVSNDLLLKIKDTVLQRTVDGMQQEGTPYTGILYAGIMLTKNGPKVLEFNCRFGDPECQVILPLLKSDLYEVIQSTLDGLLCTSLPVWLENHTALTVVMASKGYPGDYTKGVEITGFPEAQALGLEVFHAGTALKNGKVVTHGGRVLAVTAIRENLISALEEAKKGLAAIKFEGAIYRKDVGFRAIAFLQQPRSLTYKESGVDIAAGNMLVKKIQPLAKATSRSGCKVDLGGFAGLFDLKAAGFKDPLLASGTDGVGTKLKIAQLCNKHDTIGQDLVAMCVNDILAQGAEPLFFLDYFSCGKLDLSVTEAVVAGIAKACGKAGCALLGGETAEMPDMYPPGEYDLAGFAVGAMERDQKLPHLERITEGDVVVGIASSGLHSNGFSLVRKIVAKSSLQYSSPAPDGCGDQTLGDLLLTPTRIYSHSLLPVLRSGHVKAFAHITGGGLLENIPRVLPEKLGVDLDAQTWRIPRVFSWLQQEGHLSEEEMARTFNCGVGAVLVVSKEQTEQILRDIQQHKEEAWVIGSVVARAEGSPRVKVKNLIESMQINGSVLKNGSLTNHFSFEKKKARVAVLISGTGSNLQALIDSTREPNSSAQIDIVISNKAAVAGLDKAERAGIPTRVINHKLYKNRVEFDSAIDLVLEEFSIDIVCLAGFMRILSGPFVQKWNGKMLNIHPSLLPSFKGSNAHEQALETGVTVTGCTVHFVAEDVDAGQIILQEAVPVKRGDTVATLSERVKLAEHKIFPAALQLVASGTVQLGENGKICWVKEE
Chain of UniProt Q8TAG9 (Q8TAG9 whole entry, one chain of several): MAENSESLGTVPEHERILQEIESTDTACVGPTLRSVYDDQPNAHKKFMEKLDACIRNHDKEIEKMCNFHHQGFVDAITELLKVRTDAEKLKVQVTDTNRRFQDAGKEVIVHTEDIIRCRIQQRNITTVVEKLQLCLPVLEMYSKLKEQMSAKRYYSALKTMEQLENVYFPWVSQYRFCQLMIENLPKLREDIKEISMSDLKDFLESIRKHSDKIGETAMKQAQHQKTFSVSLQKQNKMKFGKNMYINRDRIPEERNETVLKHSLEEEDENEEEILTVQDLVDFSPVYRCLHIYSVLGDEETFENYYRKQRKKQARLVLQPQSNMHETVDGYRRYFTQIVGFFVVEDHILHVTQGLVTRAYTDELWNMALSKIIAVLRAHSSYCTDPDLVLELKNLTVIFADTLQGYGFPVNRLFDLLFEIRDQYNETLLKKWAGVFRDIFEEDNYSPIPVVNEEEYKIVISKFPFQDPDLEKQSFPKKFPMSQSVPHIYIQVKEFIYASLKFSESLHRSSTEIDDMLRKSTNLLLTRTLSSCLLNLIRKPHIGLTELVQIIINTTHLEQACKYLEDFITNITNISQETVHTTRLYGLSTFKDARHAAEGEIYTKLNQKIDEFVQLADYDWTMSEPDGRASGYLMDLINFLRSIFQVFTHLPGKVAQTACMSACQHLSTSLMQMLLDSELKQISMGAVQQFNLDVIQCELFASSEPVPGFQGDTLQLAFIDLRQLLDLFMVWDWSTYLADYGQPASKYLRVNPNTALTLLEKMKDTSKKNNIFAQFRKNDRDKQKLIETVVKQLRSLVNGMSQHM

Target	NP40-soluble protein abundance (concentration: 0.1mM)	NP40-soluble protein abundance (concentration: 0.5mM)	NP40-soluble protein abundance (concentration: 1mM)	NP40-soluble protein abundance (concentration: 2mM)	NP40-soluble protein abundance (concentration: 4mM)	NP40-soluble protein abundance (concentration: 6mM)	NP40-soluble protein abundance (concentration: 8mM)	NP40-soluble protein abundance (concentration: 10mM)
H0YEN5|P15880 (UniProt P15880)	0.979 ± 0.063	1.01 ± 0.1	0.965 ± 0.14	0.936 ± 0.19	0.848 ± 0.21	0.836 ± 0.21	0.738 ± 0.17	0.774 ± 0.2
C9JKQ7|C9JTV6|C9JZG2|P22102 (UniProt P22102)	0.96 ± 0.015	0.985 ± 0.03	0.9188 ± 0.0076	0.909 ± 0.023	0.895 ± 0.026	0.894 ± 0.017	0.863 ± 0.039	0.863 ± 0.022
G3XAG1|Q96ME7|Q96ME7-3 (UniProt Q96ME7)	1.1 ± 0.013	1.17 ± 0.055	1.27 ± 0.04	1.445 ± 0.014	1.74 ± 0.059	1.88 ± 0.079	2.01 ± 0.13	2.17 ± 0.081
A0A087X1B9|P02792 (UniProt P02792)	1.09 ± 0.16	1.03 ± 0.21	1.44 ± 0.11	1.55 ± 0.054	1.64 ± 0.14	1.465 ± 0.0048	1.43 ± 0.17	1.68 ± 0.12
E7EW84|Q8TAG9 (UniProt Q8TAG9)	0.9794 ± 0.0039	0.996 ± 0.039	0.959 ± 0.064	1.08 ± 0.082	1.01 ± 0.12	0.897 ± 0.022	0.882 ± 0.025	0.966 ± 0.18
